In the library only some 12% were active in any assay of this set; here they are far more common.
HP1b binding inh: inhibitors of HP1-beta chromodomain binding to methylated histone tails; AID 540317; AlphaScreen HP1-beta / biotin-H3K9me3 peptide binding; Potency, µM (highest dose often 114 µM), for inactives: at the highest dose activity change, negative = inhibition, actives largely listed as inhibitors; P83916; 390,000 compounds, 0.56% hits; note: nearly all actives have a fitted effect of over 70% in size
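HP1-beta protein (50 nM final) preincubated 30 min at room temperature with biotinylated H3(1-18)K9me3 peptide (50 nM) in PBS pH 7.4, 0.01% Tween-20, then compound added for 30 min. AlphaScreen streptavidin donor/nickel chelate acceptor beads (10 ug/mL final), 30 min dark, luminescence read.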
Sfp PPTase inh: Sfp phosphopantetheinyl transferase inhibition | Q9F4F7 | Biochemical Sfp PPTase activity, qHTS | Potency, µM, without a hit: largest response in the series, negative = inhibition, actives largely listed as inhibitors | 310,000 compounds, 3.5% hits;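 note: the enzyme is Sfp with the accession as filed and its product quenches rhodamine fluorescence; 0% = enzyme reaction without inhibitor and -100% = no enzyme wells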
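Reaction rates are the 30-min fluorescence difference (ex 525, em 598 nm) in wells containing 15 nM Sfp, 5 uM rhodamine-CoA and 12.5 uM BHQ-2-YbbR at pH 7.6 with 10 mM MgCl2.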
JMJD2A Tudor: inhibitors of human JMJD2A Tudor domain; O75164; AlphaScreen JMJD2A-Tudor / H3K4me3 peptide binding; Potency, µM (series often up to 114 µM), for the others: at the highest dose activity change, negative = inhibition, usual class: inhibitors; 390,000 compounds, 4.4% hits; AID 504339; note: % is set by controls: 0 for no effect and ±100 for the full control effect; nearly all actives have a fitted effect of over 50% in size
BAZ2B block: BAZ2B (human) inhibition; AlphaScreen BAZ2B-H3K14Ac peptide displacement; Potency, µM (titrated, usually from 114 µM), for the others: at the highest dose activity change, negative = inhibition, usual class: inhibitors; 360,000 compounds, 4.4% hits; AID 504333; note: % is set by controls: 0 for no effect and ±100 for the full control effect; nearly all actives have a fitted effect of over 60% in size
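Complex of BAZ2B and biotin-H3K14Ac (50 nM apiece) forms over 30 min at RT, then faces library compounds up to 110 uM for another 30 min; AlphaScreen beads added, 20 min dark incubation, luminescence read.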
G9a inh: inhibitors of human histone lysine methyltransferase G9a; Q96KQ7; G9a H3K9 monomethylation, AlphaScreen, 2 h; Potency, µM (top dose mostly 102 µM), for inactives: at the top dose activity, negative = inhibition, actives largely listed as inhibitors; 350,000 compounds, 8.8% hits; note: % is set by controls: 0 for no effect and ±100 for the full control effect; nearly all actives have a fitted effect of over 75% in size
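G9a (20 nM) was preincubated 15 min with compound, then reacted 2 h at room temperature with 500 nM biotin-H3K9 peptide and 20 µM SAM. Monomethyl-H3K9 detected by AlphaScreen using anti-H3K9me1 antibody.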
* marks the source's active call; other numbers are inactive results; u = inconclusive; x = no result given; ! = a repeat was not active; [ ] = dose if it differs, or a comment. Calls come from the whole dose curve; as a rule, active = well fitted curve in the direction sought with a large enough effect; inconclusive = small, poorly fitted or top-dose-only effect, or another doubt; inactive = no such curve, though single readings can be large; an effect the other way counts as inactive or inconclusive. Potency is the fitted concentration of half-maximal effect.

SMILES	HP1b binding inh	Sfp PPTase inh	JMJD2A Tudor	BAZ2B block	G9a inh
Cc1cc(-n2c(C)cc(C(=O)CSc3nncn3C)c2C)no1	8%	x	-28%	x	x
O=C(C[n+]1cc(Br)cc(Br)c1)c1cccc([N+](=O)[O-])c1	20%	-12%	-27%	50µM*	-111%[59 µM]
Cn1c(N2CCOCC2)c(/C=N/OC(=O)c2cccnc2Cl)c2ccccc21	48%	22µM*	-17%	-6%	u
O=C(Cc1ccccc1)N[C@@H]1c2ccccc2CC[C@@H]1OCc1ccccc1	9%	x	1%	x	x
CSc1nsc(/C=C/Nc2ccc(O)cc2C)c1C#N	-34%	-78%	50µM*	40µM*	7.9µM*
CCCc1nn2c(=O)cc(COc3ccc(/C=C(\C#N)C(=O)Nc4ccccc4)cc3)nc2s1	59%	x	-28%	-36%	-30%[59 µM]
O=[N+]([O-])c1cc(CN2CCN(c3ccccc3)CC2)c(O)c2ncccc12	18%	24%	10µM*	3.2µM*	u
COc1ccc(-n2nc3c(c2NC(=O)CCl)CSC3)cc1	11%[57 µM]	16%	-23%	-18%	-9%[59 µM]
Cc1c(NC(=O)c2cc(-c3ccccc3)nc3ccccc23)c(=O)n(-c2ccccc2)n1C	30%	x	-8%	x	x
CCCC[C@@H]1CNCCN1CCc1cc(C(F)(F)F)cc(C(F)(F)F)c1	47%	x	-25%	-9%	-4%[12.7 µM]
Cc1ccccc1-n1c(C)nnc1SCC(=O)NNC(=O)c1ccccc1	25%	-1%	-10%	-8%	5%[59 µM]
Nc1ccc(-c2nc3ccc(C(=O)O)cc3s2)cc1	31%	56µM*	0%	2%	40µM*
O=C(CCS(=O)(=O)c1ccc(Br)cc1)Nc1cc(F)ccc1F	32µM*	-5%	-19%[57.1 µM]	45µM*	50µM*
COc1ccccc1CNC(=O)CS(=O)(=O)c1ccc(C)cc1	22%	1%	-16%	0%	79µM*
CCCOC(=O)c1c(N)sc2c1CCC2	u	50µM*	u	u	50µM*
COc1ccc(CN2CCN(C(=O)c3ccco3)CC2)c(OC)c1OC	u	x	25µM*	x	x
Cc1ccc2[nH]c(C(=O)Nc3ccccc3)cc2c1	43%	x	6%	2%	8%[59 µM]
O=C(Nc1cc(F)cc(F)c1)c1ccc(NCCc2ccccc2)c([N+](=O)[O-])c1	32%	9%	-11%	-26%	-20%[59 µM]
O=C(CN1C(=O)NC(Cc2c[nH]c3ccccc23)C1=O)Nc1ccc(Br)cc1F (stereo unspecified)	33%	x	-5%	-3%	2%[12.7 µM]
COc1cccc(OCCOc2ccc(/C=C3\C(=N)N4N=C(S(C)(=O)=O)SC4=NC3=O)cc2OC)c1	-3%	-7%	56µM*	79µM*	40µM*
CCc1ccc(NC(=O)Cn2c(=O)n(CCC(C)C)c(=O)c3cccnc32)cc1	52%	x	-12%	7%	-8%[59 µM]
CCn1cc(C(=O)O)c(=O)c2cc(F)c(N3CCN[C@@H](C)C3)c(F)c21	x	15%	x	x	-34%[12.7 µM]
CCc1cccc(NC(=O)C(Cc2ccccc2)NS(=O)(=O)c2cccs2)c1 (stereo unspecified)	24%	x	-17%	1%	-4%[59 µM]
Clc1ccc(SCCCCn2cncn2)cc1	32%	20%	-2%	-4%	6%[12.7 µM]
COc1ccccc1CNC(=O)C1CCN(S(=O)(=O)c2cccc([N+](=O)[O-])c2)CC1	25%	10%	-5%	-9%	12%[59 µM]
SMILES	HP1b binding inh	Sfp PPTase inh	JMJD2A Tudor	BAZ2B block	G9a inh
c1ccc(-c2nnc(-c3ccco3)n2-c2ccccc2)cc1	7%	-4%	-29%	-7%	-39%[59 µM]
COc1cc(/C=C/C(=O)NCC2CCCCC2)cc(OC)c1OC	26%	7%	4%	-17%	-7%
Cc1c(NC(=O)C(C)OC(=O)c2cc(-c3cccc4ccccc34)nc3ccccc23)c(=O)n(-c2ccccc2)n1C (stereo unspecified)	-3%	0%	-27%	-5%	11µM*
Cc1ccc(NC(=O)COC(=O)/C=C/c2cccs2)cc1	38%	2%	15%[57.1 µM]	-4%	4%[59 µM]
COc1ccccc1NC(=O)C1=C(C)Nc2nc3ccccc3n2C1c1cccc(Br)c1 (stereo unspecified)	22%	x	-20%	-19%	u
O=c1[nH]c2ccccc2n1CCCSCCCn1c(=O)[nH]c2ccccc21	19%	-27%	-19%	4%	-22%
CCN(CC)c1ccc(/C=C(/C#N)C(=O)NCc2ccccc2)o1	-18%	-7%	-12%	-32%	11µM*
Cc1c(C(=O)O)cccc1-n1c(C)cc(C=O)c1C	1%	7%	50µM*	u	45µM*
CC(C)(C)n1cnc2cc(NCc3ccc(Br)cc3)ccc21	u	-14%	20µM*	32µM*	50µM*
Cc1cc2ccccn2c1C(=O)c1ccc(N/N=C/c2ccc(C(=O)O)cc2)c([N+](=O)[O-])c1	-10%	5%	u	u	u
CCC(=O)N1CCc2cc(Br)cc(S(=O)(=O)N3CCCC(C(=O)Nc4cc(C)ccc4OC)C3)c21 (stereo unspecified)	10%	x	-10%	-11%	-5%[59 µM]
COc1cc(CNC2CCCCCC2)cc(OC)c1OC	24%	-13%	10µM*	u	18µM*
O=C(Cc1ccc(S(=O)(=O)N2CCOCC2)s1)Nc1ccccc1Br	-6%	-4%	u	71µM*	x
CCCN1CC=C2C(C#N)=C(N)C(C#N)(C#N)C(c3cccc(OC)c3OC)C2C1 (stereo unspecified)	32%	20%	-16%	-30%	u
CCN1CCSc2ccc(C(=O)NCc3ccccc3C)cc21	5%	-8%	u	u	71µM*
S=c1nc[nH]c2nc[nH]c12	-7%	40µM*!	4µM*	35µM*	u
CCNC(=S)NNC(=O)c1cc(C)on1	38%	56µM*	-19%	8%	32%[12.7 µM]
O=C(OCC(=O)N1CCOCC1)c1ccc2c(c1)OCCO2	47%	14%	-4%	4%	-1%
COc1ncc2nc(-c3cccc(C#N)c3)c(=O)n(CCC#N)c2n1	x	14%	x	x	6%[12.7 µM]
CC1CC(C)(C)CC2(C1)NC(=O)N(CC(=O)Nc1ccc(N3CCCCC3)cc1)C2=O (stereo unspecified)	u	2%	u	u	45µM*
O=C(CSc1ccsc1[N+](=O)[O-])N1CCN(c2ccccn2)CC1	-20%	3%	u	u	45µM*
Cn1c(-c2cnn(-c3ccccc3)c2-n2cccc2)n[nH]c1=S	13%	10%	8.9µM*	-37%	8.9µM*
COc1cc(CNc2ccc3[nH]c(=O)[nH]c3c2)cc(Br)c1OCC(=O)NC(C)(C)C	-36%	-10%	56µM*	40µM*	-12%[12.7 µM]
O=C(Cc1nnc(-c2nc3ccccc3[nH]2)o1)Nc1cc(C(F)(F)F)ccc1Cl	x	x	-10%	x	x
COc1cccc(/C=N/NC(=O)c2c(C)nc3ccc(Cl)cn23)c1O	23%	31%	56µM*	8.9µM*	-10%
